Data taken from PubChem BioAssay (EPA / NIEHS).
“And” between values parts separate entries of the source, which are not always exact repeats. Equal entries are not always repeated. Some structures have more than one record in an assay (separate samples or runs), and their calls can disagree. The source made the active and inactive calls. The calls were made as follows: active = hit-call score of the fitted dose curve at least 0.9, where 1 is the maximum; inactive = score below 0.9.

Columns and labels:
[1] = molecular target: Transcription factor E2F1 (Homo sapiens) (UniProt Q01094); test: ATG_E2F_CIS: Attagene CIS-FACTORIAL HepG2 Assay for human E2F Transcription Factor 1 (AID 2282935); conditions: HepG2 Attagene cis-reporter, E2F reporter RNA transcripts; actives raise or lower the signal
Sequence of Transcription factor E2F1 (Homo sapiens) (Q01094 whole entry, looked up): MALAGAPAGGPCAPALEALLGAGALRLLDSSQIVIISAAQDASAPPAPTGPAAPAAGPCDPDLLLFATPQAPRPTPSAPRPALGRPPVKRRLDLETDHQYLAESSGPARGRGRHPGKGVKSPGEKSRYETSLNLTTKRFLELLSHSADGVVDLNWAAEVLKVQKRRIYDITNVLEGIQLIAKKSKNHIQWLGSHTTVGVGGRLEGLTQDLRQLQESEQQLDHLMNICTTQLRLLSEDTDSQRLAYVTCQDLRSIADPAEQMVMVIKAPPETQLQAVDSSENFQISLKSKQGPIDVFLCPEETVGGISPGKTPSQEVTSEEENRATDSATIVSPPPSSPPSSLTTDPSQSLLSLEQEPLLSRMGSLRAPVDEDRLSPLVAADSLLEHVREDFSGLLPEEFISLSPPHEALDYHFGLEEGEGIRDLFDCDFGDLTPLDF
Summary of the method: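 Transient MRTU transfection of HepG2; 24 h compound exposure; RNA → oligo(dT) RT → PCR → FAM label → HpaI cut → CE fluorescence. Gain/loss of signal fit against DMSO.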

[2] = ATG_E_Box_CIS: Attagene CIS-FACTORIAL HepG2 Assay for human Enhancer Box (E-box) (AID 2282936); conditions: HepG2 E-box cis-reporter transcription, actives raise or lower the signal
Summary of the method: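 Transiently transfected HepG2, endogenous TF-driven reporters, 24 h dosing. Readout: RT-PCR plus capillary electrophoresis of fluorescent reporter fragments. Gain or loss of signal fitted bidirectionally against DMSO baseline.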

[3] = ATG_M_61_CIS: Attagene CIS-FACTORIAL HepG2 Assay for M61 Transcription Factor (Internal Marker) (AID 2282937); conditions: HepG2 Attagene CIS-FACTORIAL M61 internal marker reporter; actives raise or lower the signal
Summary of the method: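 Multiplexed reporter mRNA assay, HepG2 human hepatoma cells, 24 h treatment. Signal: FAM-labelled, HpaI-digested RT-PCR fragments by CE. Fit: bidirectional, baseline DMSO.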

[4] = ATG_EGR_CIS: Attagene CIS-FACTORIAL HepG2 Assay for human Early Growth Response 1 (EGR1) (AID 2282938); conditions: HepG2 Attagene CIS-FACTORIAL EGR reporter mRNA; actives raise or lower the signal
Summary of the method: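 Multiplexed cis-reporter system in human hepatoma HepG2 cells, transiently transfected. Cells are dosed for 24 h; reporter transcripts are amplified, fluorescently tagged and sized by capillary electrophoresis, with DMSO as negative control.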

[5] = ATG_M_19_CIS: Attagene CIS-FACTORIAL HepG2 Assay for M19 Transcription Factor (Internal Marker) (AID 2282939); conditions: HepG2 Attagene CIS-FACTORIAL M19 internal marker reporter; actives raise or lower the signal
Summary of the method: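 Chemical-treated HepG2 (24 h) with MRTU constructs; reporter transcripts detected by fluorescent RT-PCR fragment analysis on capillary electrophoresis. Internal background marker, DMSO as baseline.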

[6] = ATG_ERE_CIS: Attagene CIS-FACTORIAL HepG2 Assay for Estrogen Response Element (ERE) (AID 2282940); conditions: HepG2 ERE cis-reporter, Attagene RNA transcript; actives raise or lower the signal
Summary of the method: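 Human liver cells (HepG2) bearing transiently transfected, promoter-regulated reporter units were exposed 24 h. Reporter mRNA induction was detected by capillary electrophoresis of labelled RT-PCR products and fitted bidirectionally to DMSO.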

[7] = ATG_Ets_CIS: Attagene CIS-FACTORIAL HepG2 Assay for human Erythroblast Transformation Specific (ETS) (AID 2282941); conditions: HepG2 ETS cis-reporter transcription, actives raise or lower the signal
Summary of the method: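 RT-PCR/capillary electrophoresis fluorescence read-out of reporter mRNA; HepG2 transient multi-reporter transfection; 24 h compound exposure; gain or loss of signal fitted bidirectionally relative to DMSO.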

[8] = molecular target: Hepatocyte nuclear factor 3-beta (Homo sapiens) (UniProt Q9Y261); test: ATG_FoxA2_CIS: Attagene CIS-FACTORIAL HepG2 Assay for human Forkhead box A2 (FOXA2) (AID 2282942); conditions: HepG2 cis-reporter transcription factor activity, 24 h; actives raise or lower the signal
Sequence of Hepatocyte nuclear factor 3-beta (Homo sapiens) (Q9Y261 whole entry, looked up): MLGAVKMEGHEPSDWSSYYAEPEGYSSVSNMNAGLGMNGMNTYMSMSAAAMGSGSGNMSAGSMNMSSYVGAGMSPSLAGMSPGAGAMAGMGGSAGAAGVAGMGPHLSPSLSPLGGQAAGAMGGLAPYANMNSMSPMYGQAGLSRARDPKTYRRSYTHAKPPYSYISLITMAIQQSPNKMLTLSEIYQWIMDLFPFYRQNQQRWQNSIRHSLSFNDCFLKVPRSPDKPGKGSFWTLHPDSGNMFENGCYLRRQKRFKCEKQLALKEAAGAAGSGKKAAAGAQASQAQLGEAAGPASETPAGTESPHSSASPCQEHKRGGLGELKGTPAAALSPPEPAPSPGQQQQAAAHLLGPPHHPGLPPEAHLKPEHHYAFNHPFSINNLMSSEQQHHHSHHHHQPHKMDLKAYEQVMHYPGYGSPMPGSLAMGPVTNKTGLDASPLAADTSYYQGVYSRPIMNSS
Summary of the method: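 Multiplexed cis-element reporter assay in transiently transfected HepG2. Twenty-four hours post-dosing, RNA was reverse-transcribed, amplified, FAM-labelled, HpaI-digested and separated by CE. Activity gain or loss relative to DMSO.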

[9] = ATG_FoxO_CIS: Attagene CIS-FACTORIAL HepG2 Assay for human Forkhead box O (FoxO) (AID 2282943); conditions: HepG2 Attagene cis-reporter, FoxO element, mRNA; actives raise or lower the signal
Summary of the method: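 Transfected HepG2 reporter cells exposed to test chemical for 24 h; reporter RNA measured by reverse transcription, PCR and fluorescent capillary electrophoresis; curves fitted for increases and decreases against DMSO.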

[10] = ATG_GATA_CIS: Attagene CIS-FACTORIAL HepG2 Assay for human GATA Binding Protein (AID 2282944); conditions: HepG2 GATA cis-element reporter, Attagene multiplex mRNA; actives raise or lower the signal
Summary of the method: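 Transfected cis-reporter HepG2 cells were treated with chemicals for 24 hours. Total RNA was then converted to cDNA, amplified with reporter-specific primers and analysed by fluorescent capillary electrophoresis, using DMSO-treated wells as baseline.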

[11] = ATG_GLI_CIS: Attagene CIS-FACTORIAL HepG2 Assay for human Zinc Finger Protein GLI1 (AID 2282945); conditions: HepG2, Attagene cis-factorial reporter mRNA, GLI element; actives raise or lower the signal
Summary of the method: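 Transiently transfected HepG2 cells report endogenous transcription factor activity via cis-element-driven reporter units. After 24 h compound exposure, reporter mRNA was measured by RT-PCR with capillary electrophoresis; bidirectional fitting against DMSO baseline.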

[12] = molecular target: Bile acid receptor (Homo sapiens) (UniProt Q96RI1); test: ATG_IR1_CIS: Attagene CIS-FACTORIAL HepG2 Assay for human Nuclear Receptor Subfamily 1 Group H Member 4 (NR1H4), IR1 submotif (AID 2282946); conditions: IR1 reporter transcription, actives raise or lower the signal
Sequence of Bile acid receptor (Homo sapiens) (Q96RI1 whole entry, looked up): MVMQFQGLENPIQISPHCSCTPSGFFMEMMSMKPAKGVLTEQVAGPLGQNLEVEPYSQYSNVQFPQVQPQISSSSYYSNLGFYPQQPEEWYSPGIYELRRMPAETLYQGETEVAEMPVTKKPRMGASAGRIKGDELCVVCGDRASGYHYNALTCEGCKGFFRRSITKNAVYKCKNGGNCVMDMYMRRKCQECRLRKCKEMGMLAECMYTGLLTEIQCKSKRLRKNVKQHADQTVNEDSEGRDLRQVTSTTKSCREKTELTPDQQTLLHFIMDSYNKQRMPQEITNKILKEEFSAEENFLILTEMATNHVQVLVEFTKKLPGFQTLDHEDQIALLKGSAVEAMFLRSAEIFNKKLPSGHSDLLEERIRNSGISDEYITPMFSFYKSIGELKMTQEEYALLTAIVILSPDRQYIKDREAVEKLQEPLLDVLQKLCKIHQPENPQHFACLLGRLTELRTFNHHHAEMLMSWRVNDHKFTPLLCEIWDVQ
Summary of the method: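 Fluorescence of capillary-separated, HpaI-digested RT-PCR reporter products gave IR1-element mRNA induction in HepG2 cells 24 h after dosing. Endogenous transcription factors drove the cis-regulated reporters; activity was fitted bidirectionally against DMSO.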

[13] = ATG_GRE_CIS: Attagene CIS-FACTORIAL HepG2 Assay for human Glucocorticoid Response Elements (GRE) (AID 2282947); conditions: HepG2 GRE cis-reporter, Attagene multiplex mRNA; actives raise or lower the signal
Summary of the method: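 Read-out: fluorescent reporter-transcript fragments separated by capillary electrophoresis after RT-PCR. Transiently transfected HepG2 cells carrying cis-element-driven reporter units were dosed for 24 h; gain or loss of signal fitted against DMSO control.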

[14] = ATG_ISRE_CIS: Attagene CIS-FACTORIAL HepG2 Assay for human Interferon Regulatory Factor 1 (IRF1) binding to an Interferon-Stimulated Response Element (ISRE) (AID 2282948); conditions: HepG2 ISRE cis-reporter (Attagene), mRNA transcription readout; actives raise or lower the signal
Summary of the method: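 Read-out: fluorescent RT-PCR products resolved by capillary electrophoresis, reporting endogenous transcription factor activity via ISRE-driven reporter mRNA in transfected HepG2 cells dosed for 24 h; gain or loss fitted relative to DMSO.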

[15] = ATG_M_32_CIS: Attagene CIS-FACTORIAL HepG2 Assay for M32 Transcription Factor (Internal Marker) (AID 2282949); conditions: HepG2 Attagene cis-factorial M32 reporter, mRNA; actives raise or lower the signal;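 also: background control marker of the multiplexed CIS panel rather than a real target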
Summary of the method: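 Using DMSO as baseline, bidirectional curve fits were applied to reporter mRNA signals. These came from transiently transfected HepG2 cells exposed for 24 h, with RNA analysed by RT-PCR, FAM primer extension, HpaI digestion and CE.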

[16] = ATG_M_06_CIS: Attagene CIS-FACTORIAL HepG2 Assay for M06 Transcription Factor (Internal Marker) (AID 2282950); conditions: HepG2 Attagene CIS-FACTORIAL M06 internal marker reporter; actives raise or lower the signal
Summary of the method: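 Cells (HepG2, transiently carrying cis-driven reporter units) receive chemical for 24 h before RNA isolation. Reporter cDNA is PCR-amplified, FAM-labelled by primer extension, HpaI-digested and sized on a capillary analyser.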

[17] = molecular target: Hypoxia-inducible factor 1-alpha (Homo sapiens) (UniProt Q16665); test: ATG_HIF1a_CIS: Attagene CIS-FACTORIAL HepG2 Assay for human Hypoxia Inducible Factor 1 (HIF1A) (AID 2282951); conditions: HepG2 Attagene cis-factorial HIF1a reporter transcription; actives raise or lower the signal
Sequence of Hypoxia-inducible factor 1-alpha (Homo sapiens) (Q16665 whole entry, looked up): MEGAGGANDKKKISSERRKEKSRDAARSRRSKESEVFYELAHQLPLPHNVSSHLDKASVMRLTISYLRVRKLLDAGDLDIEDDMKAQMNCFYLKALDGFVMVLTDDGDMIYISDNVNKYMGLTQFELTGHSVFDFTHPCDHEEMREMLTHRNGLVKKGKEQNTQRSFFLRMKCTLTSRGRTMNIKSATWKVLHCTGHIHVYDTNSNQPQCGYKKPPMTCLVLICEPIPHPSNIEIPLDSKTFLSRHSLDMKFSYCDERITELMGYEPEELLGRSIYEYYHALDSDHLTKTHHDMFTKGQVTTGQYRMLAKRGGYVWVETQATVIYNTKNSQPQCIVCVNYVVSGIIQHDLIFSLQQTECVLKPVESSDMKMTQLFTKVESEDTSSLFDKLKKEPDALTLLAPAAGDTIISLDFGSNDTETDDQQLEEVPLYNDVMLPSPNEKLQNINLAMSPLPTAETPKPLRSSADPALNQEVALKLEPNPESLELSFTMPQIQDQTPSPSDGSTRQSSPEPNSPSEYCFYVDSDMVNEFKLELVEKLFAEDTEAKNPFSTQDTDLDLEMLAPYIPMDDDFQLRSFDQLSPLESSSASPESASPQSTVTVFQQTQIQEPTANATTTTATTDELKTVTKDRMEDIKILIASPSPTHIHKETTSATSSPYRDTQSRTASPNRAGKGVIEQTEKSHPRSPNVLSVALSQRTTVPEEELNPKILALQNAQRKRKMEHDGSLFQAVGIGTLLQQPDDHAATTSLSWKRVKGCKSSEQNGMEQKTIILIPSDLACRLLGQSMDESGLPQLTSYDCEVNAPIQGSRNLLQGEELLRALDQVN
Summary of the method: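 Cis-element reporter constructs were transiently transfected into HepG2 cells, which were treated for 24 h; reporter RNA was reverse-transcribed, amplified, labelled and resolved by capillary electrophoresis.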

[18] = molecular target: Hepatocyte nuclear factor 6 (Homo sapiens) (UniProt Q9UBC0); test: ATG_HNF6_CIS: Attagene CIS-FACTORIAL HepG2 Assay for human Hepatocyte Nuclear Factor 6 (HNF6) (AID 2282952); conditions: HepG2 Attagene cis-factorial HNF6 reporter transcription; actives raise or lower the signal
Sequence of Hepatocyte nuclear factor 6 (Homo sapiens) (Q9UBC0 whole entry, looked up, the tested form may be a part): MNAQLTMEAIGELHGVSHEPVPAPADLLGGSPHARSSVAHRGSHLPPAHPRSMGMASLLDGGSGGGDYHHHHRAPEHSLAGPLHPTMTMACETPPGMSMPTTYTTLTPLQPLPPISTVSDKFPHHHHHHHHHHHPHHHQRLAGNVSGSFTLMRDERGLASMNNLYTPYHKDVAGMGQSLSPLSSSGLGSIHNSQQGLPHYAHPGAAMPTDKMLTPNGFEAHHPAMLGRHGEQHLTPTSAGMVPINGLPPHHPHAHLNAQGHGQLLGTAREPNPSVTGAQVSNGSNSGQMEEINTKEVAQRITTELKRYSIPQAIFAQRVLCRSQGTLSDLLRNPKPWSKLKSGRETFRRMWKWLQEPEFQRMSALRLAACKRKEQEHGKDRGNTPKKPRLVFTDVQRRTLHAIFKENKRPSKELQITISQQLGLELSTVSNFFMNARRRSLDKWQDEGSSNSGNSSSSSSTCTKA
Summary of the method: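 First, HepG2 cells were transfected with the multiplexed cis reporter library and dosed with chemical for 24 h. Next, RNA was reverse-transcribed, PCR-amplified and fluorescently labelled. Finally, HpaI-digested fragments were read by capillary electrophoresis.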

[19] = molecular target: Heat shock factor protein 1 (Homo sapiens) (UniProt Q00613); test: ATG_HSE_CIS: Attagene CIS-FACTORIAL HepG2 Assay for human Heat Shock Transcription Factor 1 (HSE) (AID 2282953); conditions: HepG2 HSE cis-reporter, Attagene RNA transcription; actives raise or lower the signal
Sequence of Heat shock factor protein 1 (Homo sapiens) (Q00613 whole entry, looked up): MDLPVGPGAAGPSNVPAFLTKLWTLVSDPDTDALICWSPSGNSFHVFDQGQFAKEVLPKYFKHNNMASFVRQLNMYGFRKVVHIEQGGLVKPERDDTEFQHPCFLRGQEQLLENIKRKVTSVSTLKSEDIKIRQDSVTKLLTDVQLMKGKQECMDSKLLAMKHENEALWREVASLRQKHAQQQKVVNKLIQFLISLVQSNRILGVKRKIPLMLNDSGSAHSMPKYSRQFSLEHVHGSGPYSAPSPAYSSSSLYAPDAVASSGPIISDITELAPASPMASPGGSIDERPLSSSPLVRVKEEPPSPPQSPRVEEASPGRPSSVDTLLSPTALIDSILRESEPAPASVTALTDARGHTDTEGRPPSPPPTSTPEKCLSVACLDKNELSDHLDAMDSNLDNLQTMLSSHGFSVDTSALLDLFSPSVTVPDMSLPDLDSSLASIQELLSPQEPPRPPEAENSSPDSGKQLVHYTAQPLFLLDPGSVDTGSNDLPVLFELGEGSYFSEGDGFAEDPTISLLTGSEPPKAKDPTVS
Summary of the method: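 Liver-derived HepG2 cells carry transiently introduced multiple reporter units governed by cis promoters. Reporter RNA measured 24 h post-dose through reverse transcription, PCR amplification, fluorescent labelling and capillary electrophoresis, normalised to DMSO.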

[20] = ATG_MRE_CIS: Attagene CIS-FACTORIAL HepG2 Assay for human Metal Responsive Element (MRE) (AID 2282954); conditions: HepG2 MRE cis-reporter transcription, Attagene multiplex; actives raise or lower the signal
Summary of the method: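 RT-PCR/capillary electrophoresis readout of reporter mRNA, 24 h post-dosing, in HepG2 cells transfected with multiplexed cis-regulated reporter constructs. Gain or loss of signal fitted bidirectionally against DMSO baseline.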

Measured: AC50

CCOc1nc(NC)nc(NC(=O)NS(=O)(=O)c2ccccc2C(=O)OC)n1
inactive: all assays above

CN1CSC(=S)N(C)C1
active: [20] 50 µM
inactive: all other assays above

ClC1C(Cl)C(Cl)C(Cl)C(Cl)C1Cl (stereo not drawn)
active: [2] 100 µM and 69.6 µM | [7] 8.89 µM | [14] 161 µM and 58.2 µM | [20] 17.1 µM and 100 µM and 33.7 µM
inactive: [1] | [2] | [3] | [4] | [5] | [7] | [8] | [9] | [10] | [11] | [12] | [14] | [15] | [16] | [17] | [18] | [19] | [20]

CCc1ccc(C(=O)NN(C(=O)c2cc(C)cc(C)c2)C(C)(C)C)cc1
active: [4] 16.5 µM | [20] 18.2 µM
inactive: all other assays above

Clc1ccccc1-c1nnc(-c2ccccc2Cl)nn1
not listed: [12] | [13]
inactive: all other assays above

CC(C)(C)C(O)C(Oc1ccc(Cl)cc1)n1cncn1 (stereo not drawn)
active: [8] 16.9 µM | [20] 7.83 µM
inactive: [1] | [2] | [3] | [4] | [5] | [7] | [8] | [9] | [10] | [11] | [14] | [15] | [16] | [17] | [18] | [19] | [20]

O=C(NC(=O)c1c(F)cccc1F)Nc1ccc(OC(F)(F)C(F)OC(F)(F)F)c(Cl)c1 (stereo not drawn)
not listed: [12]
inactive: all other assays above
